Rows were chosen to be rich in hits. Some 0.74% of all compounds tested hit in one or more screens of this group.
PINK1 expr mod – changes PINK1 expression; PINK1 immunofluorescence, high-content cytometry, 24 h; 410,000 tested, 0.2% active; Potency, µM (titrated, usually from 76.6 µM), for inactives: at the highest dose activation (PINK1 increase), hits mostly activators; active = well fitted activation curve with a large enough effect; inconclusive = small, poorly fitted or top-dose-only effect; cell line not stated here; also: potency is read from the fitted curve at half-maximal effect; % of control where 0% means no effect; nearly all actives have a fitted effect of over 65% in size
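Decision-based qHTS: stable cells, 24 h exposure to five compound concentrations, CCCP as control. Fixed cells stained for PINK1 plus nuclear, mitochondrial and cell markers, cytometer read.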
Vif-APOBEC3G blk – Vif-A3G binding inhibition. Q9HC16. HeLa A3G-eYFP + Vif (tagged APOBEC3G with the HIV-1 protein that degrades it), YFP fluorescence, overnight. Potency, µM (doses to about 46.1 µM), for the others: at the highest dose activity, negative = active, usual class: inhibitors. 410,000 tested, 0.076% active; also: potency is read from the fitted curve at half-maximal effect; % is scaled to controls: 0 for no effect and ±100 for the full control effect; nearly all actives have a fitted effect of over 60% in size
Target sequence (Q9HC16 whole entry, looked up): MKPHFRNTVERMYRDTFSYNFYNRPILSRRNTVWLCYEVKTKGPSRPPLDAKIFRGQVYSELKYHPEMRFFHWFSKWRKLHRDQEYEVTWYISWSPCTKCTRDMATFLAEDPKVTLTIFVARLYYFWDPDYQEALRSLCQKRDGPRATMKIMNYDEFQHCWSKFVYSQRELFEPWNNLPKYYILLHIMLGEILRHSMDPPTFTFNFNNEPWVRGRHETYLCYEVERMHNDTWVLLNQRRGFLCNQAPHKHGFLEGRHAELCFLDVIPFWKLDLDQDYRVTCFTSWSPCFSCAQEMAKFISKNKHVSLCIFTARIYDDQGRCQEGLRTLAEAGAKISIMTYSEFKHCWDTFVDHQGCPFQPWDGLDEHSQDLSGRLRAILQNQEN
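HeLa cells stably expressing Vif and C-terminally eYFP-tagged A3G, seeded overnight at 37 deg C, then exposed to compound by pintool overnight at 37 deg C. Rise in yellow fluorescence (Ex 488/Em 500-530, Acumen) marks blocked Vif-driven A3G degradation.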
Glioma ERSR ind – induces the endoplasmic reticulum stress response in human glioma cells; U87-MG GRP78 promoter luciferase reporter, 16 h; Potency, µM, without a hit: at the highest dose activation, actives largely listed as activators; 420,000 tested, 0.02% active; AID 602332; also: potency is read from the fitted curve at half-maximal effect; series mostly up to about 76 µM; % of control where 0% means no effect; nearly all actives have a fitted effect of over 35% in size
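Stably transfected U87-MG human glioma cells carrying a GRP78-based luminescent sensor were seeded at 1000 cells/well, pin-dosed with compounds and incubated 16 h. Luciferase reagent was then added, and end-point luminescence was read after 10 min at room temperature.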
LDHA inh – LDHA (human) enzyme inhibition; P00338; purified LDHA, NADH/diaphorase-resazurin fluorescence; stronger effect = lower value; activity change, % (values are at about 110 or 230 µM); 480,000 tested, 0.15% active; in the data active = activity change below about -30%; inconclusive = mostly about -25% to -30%;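 also: plate controls were DMSO wells for no effect and wells without enzyme for full effect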
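Human LDH5 at 2 nM final in Tris HCl pH 7.4 with 0.06 mM NADH and 0.2 mM pyruvate, reacted 5 minutes at room temperature. Remaining NADH coupled via diaphorase/resazurin; resorufin fluorescence read at 0 and 20 minutes, normalized to enzyme-free and DMSO wells.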
Vif-APOBEC3F blk – Vif-A3F binding inhibition | HeLa A3F-eYFP + Vif (tagged APOBEC3F with the HIV-1 protein that degrades it), YFP fluorescence increase | Potency, µM (highest dose often 46.1 µM), inactives show top-dose activity, negative = active | 390,000 tested, 0.2% active; also: potency is read from the fitted curve at half-maximal effect; % of control where 0% means no effect; nearly all actives have a fitted effect of over 65% in size
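HeLa cells stably expressing Vif plus C-terminally eYFP-tagged A3F were seeded, incubated overnight at 37 deg C, dosed with compound, incubated overnight again at 37 deg C. Yellow fluorescence (Ex 488/Em 500-530) reported blocked Vif-mediated A3F-eYFP degradation.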
Akt phos inh – inhibitors of Akt phosphorylation; Neuro2A IGF-stimulated pAkt S473 HTRF, 20 min; stronger effect = lower value; activity change, % for hits at 50 µM; 360,000 tested, 0.32% active; AID 651550; in the data active = activity change below about -80%; inconclusive = mostly about -51% to -80%; also: % is scaled to controls: 0 for no effect and ±100 for the full control effect
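Single-point screen (50 µM final compound) in Neuro2A cells stimulated 20 min with 6 nM IGF at 37 deg C. After lysis, Ser473-phosphorylated Akt read by HTRF (ex 330 nm, em 615/665 nm) as the 665/615 ratio.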
Numbers without * were called inactive; i = inactive; ? = inconclusive; . = no result shown; ! = not active in a repeat; [ ] = remark or other dose. Unless noted, calls follow the shape of the dose curve; as a rule, active = well fitted curve in the direction sought with a large enough effect; inconclusive = small, poorly fitted or top-dose-only effect, or another doubt; inactive = no such curve, though single readings can be large; an effect the other way counts as inactive or inconclusive.

SMILES	PINK1 expr mod	Vif-APOBEC3G blk	Glioma ERSR ind	LDHA inh	Vif-APOBEC3F blk	Akt phos inh
C[N+]12CCC(CC1)C(C(O)(c1ccccc1)c1cccs1)C2 (stereo unspecified)	.	0%	-2%	-36*	0%	i
C[n+]1c(-c2ccccc2)cc(CCCCc2cc(-c3ccccc3)[n+](C)c(-c3ccccc3)c2)cc1-c1ccccc1	32µM*	-5%	-4%	-5	2%	i
Cc1cccc(OCC(=O)N2CCN(Cc3cccnc3)CC2)c1	-1%	-1%	2%	-33*	-7%	i
CCCCNC(=O)/C(C#N)=c1\s/c(=C\c2ccccc2OC(F)F)c(=O)n1CCCOC	?	?	-3%	3	8.9µM*	i
Cc1ccc(-n2nc(C)c3c2NC(=O)CSC3c2ccsc2)cc1Cl (stereo unspecified)	.	.	.	0	.	.
CCn1cc(C(=O)Nc2cccc3ncccc23)c2ccccc21	.	.	.	32	.	.
COCCNC(=O)c1c(NC(=O)c2ccc(Br)o2)n(Cc2ccccc2)c2nc3ccccc3nc12	16%	?	-2%	0	11µM*	i
CC(C)C12CN3CC(C(C)C)(CN(C1)C3c1cccnc1)C2=O (stereo unspecified)	-1%	3%	-2%	-2	1%	-108%*
COc1ccc(-c2c(C)c3cc(OC(=O)N(C)C)ccc3oc2=O)cc1	.	.	.	-33*	.	.
CC(=O)c1c(C)[nH]c(C(=O)C(C)NC(C)c2ccc(Cl)cc2Cl)c1C (stereo unspecified)	.	.	.	-1	.	.
COc1ccc(-n2nc(C)c3c2NC(=O)CSC3c2cc(OC)c(O)c(OC)c2)cc1 (stereo unspecified)	.	.	.	-1	.	.
COc1ccc(CNCCc2cccc(F)c2)cc1	.	.	.	-12	.	.
CCC(C)N1C(=O)/C(=C\c2ccc(N3CCCCCC3)cc2)C(=O)NC1=S (stereo unspecified)	-1%	-1%	-2%	-2	22µM*	i
CCOC(=O)C1C(=O)N(C)C2(C)CC1c1ccccc1O2 (stereo unspecified)	-2%	0%	-1%	-3	-1%	-114%*
CC(C)N1C(=O)CC2(CC[N+](C)(CCOC(=O)C(O)(c3ccccc3)c3ccccc3)CC2)C1=O (stereo unspecified)	2%	-9%	-4%	-34*	-7%	i
Cc1cccc(C(=O)N2CCC(=O)CC2)c1	.	.	.	3	.	.
O=C1N(c2ccccc2)C(c2cccnc2)N2CCCN12 (stereo unspecified)	5%	2%	-4%	2	0%	i
CN1C(=O)C(=Cc2ccccc2OCc2ccc(Cl)cc2)C(=O)N(C)C1=O	5%	-10%	8%	-6	6%	i
Cc1cc(C)c2[nH]c(C)c(CCN)c2c1	.	.	.	1	.	.
[O-]c1ccccc1-[n+]1c(-c2ccccc2)cc(-c2ccccc2)cc1-c1ccccc1	16µM*	4%	-2%	-11	-2%	i
CCOC(=O)[C@]1(C#N)[C@@H]2C=CC(C(C)=O)=CN2[C@@H](C(N)=O)[C@@H]1c1ccsc1	1%	0%	3%	7	-4%	-106%*
CC(=O)Nc1ccc(S(=O)(=O)N2Cc3ccccc3-n3nncc3C2)cc1	1%	0%	-6%	-30*	-16%	i
Brc1ccc(-[n+]2c(-c3ccccc3)cc(-c3ccccc3)cc2-c2ccccc2)cc1	25µM*	-16%	-6%	-9	-6%	i
CN(C)C(=O)Oc1c(Cl)cc(Cl)c2cccnc12	2%	1%	-3%	-15	-4%	i
O=c1[nH]c(=O)n(Cc2ccco2)c(O)c1C=NCc1cccs1	-2%[38.3 µM]	-3%	-2%	-11	-3%	-93%*
SMILES	PINK1 expr mod	Vif-APOBEC3G blk	Glioma ERSR ind	LDHA inh	Vif-APOBEC3F blk	Akt phos inh
Cc1ccc(N2C(=O)NC(=O)/C(=C\C=C\c3ccco3)C2=O)cc1C	0%	?	-13%	-4	22µM*	i
Cc1ccc(/C=C2\C(=O)NC(=O)N(CCc3ccc(F)cc3)C2=O)s1	7%	2%	0%	-4	-14%	i
O=C(N/N=C/c1c(O)n(CCC2=CCCCC2)c(=O)[nH]c1=O)c1ccccc1	1%	0%	1%	-2	1%	i
O=C1NC(=O)C(=Cc2cc(Cl)ccc2OCc2ccc(C(=O)O)cc2)C(=O)N1	6%	-1%	1%	-90*	0%	i
Ic1ccc(CN2CCNCC2)cc1	.	.	.	1	.	.
O=C(CSC1c2ccccc2Oc2ccccc21)Nc1ccc(C(=O)O)cc1	.	.	.	14	.	.
Cc1ccc(OCC(=O)N2CCN(Cc3cccnc3)CC2)cc1	-1%	-7%	-5%	-32*	-5%	i
CCC[N+]12CCC(CC1)C(C(O)(c1ccccc1)c1ccccc1)C2 (stereo unspecified)	0%	0%	-5%	-2	2%	i
Nc1ccccc1N=Cc1c(O)n(CCC2=CCCCC2)c(=O)[nH]c1=O	10%	-19%	1%	8	?	-115%*
COc1ccc(CN2C(=O)NC(=O)/C(=C\c3cccc(OC)c3OC)C2=O)cc1	1%	0%	-1%	-31*	-17%	i
CN1C(=O)/C(=C\c2ccc(N3CCCCC3)o2)C(=O)NC1=S	4%	?	-1%	2	?	i
CN1CC=C2C(C#N)=C(N)C(C#N)(C#N)C(c3ccncc3)C2C1 (stereo unspecified)	25µM*	1%	-5%	9	0%	i
Cc1ccc2c(Cl)cc(Cl)c(O)c2n1	4%	-22%	28µM*!	17	?	i
O=C(CN1CCN(C(=O)Cc2n[nH]c(=O)c3ccccc23)CC1)NC1CC1	.	.	.	-9	.	.
CC12CCC3C(CCC4C/C(=N\O)CCC43C)C1CCC2O (stereo unspecified)	.	.	.	6	.	.
Cc1ccccc1-n1c(/C=C/c2ccco2)nc2ccccc2c1=O	.	.	.	11	.	.
Cc1ccc(/C=C2/C(=O)NC(=O)N(CCc3ccc(F)cc3)C2=O)s1	10%	2%	0%	-1	8.9µM*	i
COc1ccc(C2SCC(=O)Nc3c2c(C)nn3C)cc1 (stereo unspecified)	.	.	.	-1	.	.
CN1/C(=C\C=Nc2ccccc2)C(C)(C)c2ccccc21	-3%	-1%	-8%	4	-3%	i
CC[N+](C)(CC)CCCOC(=O)C(O)(c1ccccc1)C1CCCCC1 (stereo unspecified)	-1%	0%	-4%	-82*	6%	i
CN(C)CCCN=Cc1c(O)n(CCc2ccc(F)cc2)c(=O)[nH]c1=O	1%	-5%	0%	-5	5%	-120%*
CN1/C(=C\C=C2C(=O)NC(=O)NC2=O)C(C)(C)c2ccccc21	0%	?	-4%	1	11µM*	i
Nc1ccccc1-[n+]1c(-c2ccccc2)cc(-c2ccccc2)cc1-c1ccccc1	0%	3%	-3%	0	1%	i
Cc1cc(C)nc(SC(Cl)(Cl)Cl)n1	.	.	.	-1	.	.
Cc1cccc(C)c1-n1nnnc1C1(NC(C)C)CCCCC1	.	.	.	-3	.	.
CN=C(SCc1ccccc1)c1c(O)n(C)c(=O)n(C)c1=O	-1%	0%	-3%	3	-4%	-108%*
